Laboratory results: PubChem BioAssay AID1159580 (chemical genetic matrix, 2015)
In all, about 5,500 compounds went through this assay and about 2,000 (36%) were called active. Inconclusive results (about 18%) are left out. No stated cut-off is given here; in the data, active means normalized growth mostly below about 0.91 (no sharp cut-off); inconclusive means no clear call, values can overlap the other calls; inactive means mostly above about 0.92. This is one part of the list.

Experiment: chemical genetic growth profiling, strain panel (AID 1159580);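 further: tested at 20 µM; growth read once vehicle control cultures reached saturation at 30 °C; 1 = growth at the plate median or of vehicle wells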
Conditions: growth OD

Measured: normalized growth

CC1NC(=O)NC1=O (stereo unspecified)
inactive: S. cerevisiae deletion strains, locus YAL013W, strain DEP1, stronger effect = lower value 0.968 | S. cerevisiae deletion strains, locus YBR021W, strain FUR4, stronger effect = lower value 1.01 | S. cerevisiae deletion strains, locus YBR229C, strain ROT2, stronger effect = lower value 0.996 | S. cerevisiae deletion strains, locus YCL029C, strain bik1, stronger effect = lower value 1.01 | S. cerevisiae deletion strains, locus YDL035C, strain GPR1, stronger effect = lower value 0.987 | S. cerevisiae deletion strains, locus YDL074C, strain BRE1, stronger effect = lower value 1 | S. cerevisiae deletion strains, locus YDL101C, strain DUN1, stronger effect = lower value 1 | S. cerevisiae deletion strains, locus YDL134C, strain PPH21, stronger effect = lower value 1.01 | S. cerevisiae deletion strains, locus YDL185W, strain tfp1, stronger effect = lower value 1.01 | S. cerevisiae deletion strains, locus YDL192W, strain arf1, stronger effect = lower value 1.01 | S. cerevisiae deletion strains, locus YDR101C, strain arx1, stronger effect = lower value 1 | S. cerevisiae deletion strains, locus YDR150W, strain NUM1, stronger effect = lower value 1.02 | S. cerevisiae deletion strains, locus YDR162C, strain NBP2, stronger effect = lower value 1 | S. cerevisiae deletion strains, locus YDR318W, strain mcm21, stronger effect = lower value 1.02 | S. cerevisiae deletion strains, locus YDR388W, stronger effect = lower value 1.01 | S. cerevisiae deletion strains, locus YDR502C, strain sam2, stronger effect = lower value 1.01 | S. cerevisiae deletion strains, locus YEL061C, strain CIN8, stronger effect = lower value 0.997 | S. cerevisiae deletion strains, locus YER110C, stronger effect = lower value 1.01 | S. cerevisiae deletion strains, locus YER155C, strain BEM2, stronger effect = lower value 0.995 | S. cerevisiae deletion strains, locus YER167W, strain BCK2, stronger effect = lower value 0.998 | S. cerevisiae deletion strains, locus YGL078C, strain dbp3, stronger effect = lower value 1.01 | S. cerevisiae deletion strains, locus YGL086W, strain mad1, stronger effect = lower value 1.02 | S. cerevisiae deletion strains, locus YGL248W, strain PDE1, stronger effect = lower value 1.01 | S. cerevisiae deletion strains, locus YGR078C, strain PAC10, stronger effect = lower value 1.01 | S. cerevisiae deletion strains, locus YGR135W, strain pre9, stronger effect = lower value 1.01 | S. cerevisiae deletion strains, locus YGR229C, strain SMI1, stronger effect = lower value 0.986 | S. cerevisiae deletion strains, locus YGR252W, strain gcn5, stronger effect = lower value 1.02 | S. cerevisiae deletion strains, locus YHR030C, strain SLT2, stronger effect = lower value 1 | S. cerevisiae deletion strains, locus YHR079C, strain IRE1 (second series), stronger effect = lower value 1 | S. cerevisiae deletion strains, locus YHR094C, strain hxt1, stronger effect = lower value 1.01 | S. cerevisiae deletion strains, locus YHR129C, strain ARP1, stronger effect = lower value 0.999 | S. cerevisiae deletion strains, locus YHR200W, strain rpn10, stronger effect = lower value 1.01 | S. cerevisiae deletion strains, locus YIL066C, strain RNR3, stronger effect = lower value 0.99 | S. cerevisiae deletion strains, locus YIL073C, strain SPO22, stronger effect = lower value 1.07 | S. cerevisiae deletion strains, locus YIL125W, strain kgd1, stronger effect = lower value 1.02 | S. cerevisiae deletion strains, locus YIR030C, strain dcg1, stronger effect = lower value 1 | S. cerevisiae deletion strains, locus YJL095W, strain BCK1, stronger effect = lower value 0.986 | S. cerevisiae deletion strains, locus YJL134W, strain LCB3, stronger effect = lower value 0.994 | S. cerevisiae deletion strains, locus YJL168C, strain set2, stronger effect = lower value 1 | S. cerevisiae deletion strains, locus YJL187C, strain SWE1 (second series), stronger effect = lower value 0.999 | S. cerevisiae deletion strains, locus YJR043C, strain POL32, stronger effect = lower value 1.01 | S. cerevisiae deletion strains, locus YJR075W, strain HOC1, stronger effect = lower value 0.993 | S. cerevisiae deletion strains, locus YKL009W, strain mrt4, stronger effect = lower value 1.03 | S. cerevisiae deletion strains, locus YKL068W, stronger effect = lower value 1.01 | S. cerevisiae deletion strains, locus YKL085W, strain MDH1 (second series), stronger effect = lower value 1 | S. cerevisiae deletion strains, locus YKL085W, strain MDH1, stronger effect = lower value 1 | S. cerevisiae deletion strains, locus YKL190W, strain CNB1, stronger effect = lower value 1 | S. cerevisiae deletion strains, locus YKR001C, strain vps1, stronger effect = lower value 1.02 | S. cerevisiae deletion strains, locus YLR039C, strain RIC1, stronger effect = lower value 1.02 | S. cerevisiae deletion strains, locus YLR058C, strain SHM2, stronger effect = lower value 1 | S. cerevisiae deletion strains, locus YLR102C, strain apc9, stronger effect = lower value 1.01 | S. cerevisiae deletion strains, locus YLR262C, strain YPT6, stronger effect = lower value 1.02 | S. cerevisiae deletion strains, locus YLR268W, strain sec22, stronger effect = lower value 1 | S. cerevisiae deletion strains, locus YLR330W, strain CHS5, stronger effect = lower value 1 | S. cerevisiae deletion strains, locus YLR342W, strain FKS1 (second series), stronger effect = lower value 1 | S. cerevisiae deletion strains, locus YLR371W, strain rom2, stronger effect = lower value 1.01 | S. cerevisiae deletion strains, locus YLR418C, strain cdc73, stronger effect = lower value 1.01 | S. cerevisiae deletion strains, locus YML016C, strain PPZ1, stronger effect = lower value 1 | S. cerevisiae deletion strains, locus YML032C, strain rad52, stronger effect = lower value 1.02 | S. cerevisiae deletion strains, locus YML124C, strain tub3, stronger effect = lower value 1.01 | S. cerevisiae deletion strains, locus YMR078C, strain ctf18, stronger effect = lower value 1.01 | S. cerevisiae deletion strains, locus YMR223W, strain ubp8, stronger effect = lower value 1.01 | S. cerevisiae deletion strains, locus YMR263W, strain SAP30, stronger effect = lower value 0.994 | S. cerevisiae deletion strains, locus YMR307W, strain GAS1, stronger effect = lower value 0.983 | S. cerevisiae deletion strains, locus YNL067W, strain RPL9B, stronger effect = lower value 1 | S. cerevisiae deletion strains, locus YNL128W, strain TEP1, stronger effect = lower value 0.975 | S. cerevisiae deletion strains, locus YNL153C, strain GIM3, stronger effect = lower value 1.01 | S. cerevisiae deletion strains, locus YNL233W, strain BNI4, stronger effect = lower value 1 | S. cerevisiae deletion strains, locus YNL250W, strain rad50, stronger effect = lower value 1.01 | S. cerevisiae deletion strains, locus YNL271C, strain bni1, stronger effect = lower value 1 | S. cerevisiae deletion strains, locus YNL298W, strain CLA4, stronger effect = lower value 1.02 | S. cerevisiae deletion strains, locus YNL307C, strain MCK1, stronger effect = lower value 1.02 | S. cerevisiae deletion strains, locus YNL322C, strain KRE1, stronger effect = lower value 0.991 | S. cerevisiae deletion strains, locus YNR052C, strain pop2, stronger effect = lower value 1 | S. cerevisiae deletion strains, locus YOL006C, strain TOP1, stronger effect = lower value 1 | S. cerevisiae deletion strains, locus YOL012C, strain htz1 0.89 | S. cerevisiae deletion strains, locus YOL147C, strain pex11, stronger effect = lower value 1.02 | S. cerevisiae deletion strains, locus YOR061W, strain CKA2, stronger effect = lower value 0.998 | S. cerevisiae deletion strains, locus YOR069W, strain VPS5, stronger effect = lower value 0.998 | S. cerevisiae deletion strains, locus YOR136W, strain idh2, stronger effect = lower value 1.02 | S. cerevisiae deletion strains, locus YOR144C, strain elg1, stronger effect = lower value 1.01 | S. cerevisiae deletion strains, locus YOR184W, strain ser1, stronger effect = lower value 1.03 | S. cerevisiae deletion strains, locus YOR316C, strain cot1, stronger effect = lower value 1 | S. cerevisiae deletion strains, locus YPL055C, strain LGE1, stronger effect = lower value 0.986 | S. cerevisiae deletion strains, locus YPL241C, strain CIN2, stronger effect = lower value 1 | S. cerevisiae deletion strains, locus YPR119W, strain clb2, stronger effect = lower value 1.01 | S. cerevisiae deletion strains, locus YPR141C, strain kar3, stronger effect = lower value 1.01 | S. cerevisiae deletion strains, locus YPR163C, strain tif3, stronger effect = lower value 1.02 | S. cerevisiae deletion strains, locus YPR167C, strain met16, stronger effect = lower value 1.01 | S. cerevisiae deletion strains, strain wtn01, stronger effect = lower value 1.01 | S. cerevisiae strains, strain wild type, stronger effect = lower value 0.98
